Results filed as inconclusive are left out. Values without a mark were called inactive. Activity calls are given as the source filed them. Calls follow the shape of the dose curve; as a rule, active = well fitted curve in the direction sought with a large enough effect; inconclusive = small, poorly fitted or top-dose-only effect, or another doubt; inactive = no such curve, though single readings can be large; an effect the other way counts as inactive or inconclusive.
Key:
[1] = Quantitative High-Throughput drug screen in 47 multiple myeloma cell lines against the NCATS MIPE library collection: FR4_PLB cell viability assay (AID 1918924; also: nearly all actives have a fitted effect of over 35% in size;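 as to viability (% of DMSO control): 100% = DMSO-treated cells and 0% = wells with media only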)
Summary of the method: (§1)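 Viability readout: CellTiter-Glo luminescence following 5 min room-temperature incubation with reagent. Prior exposure: 48 h, 37C, humidified 5% CO2, 500 cells per well.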

[2] = Quantitative High-Throughput drug screen in 47 multiple myeloma cell lines against the NCATS MIPE library collection: Delta47_JCRB cell viability assay (AID 1918925; also: nearly all actives have a fitted effect of over 45% in size;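 as to viability (% of DMSO): 0% = media-only wells and 100% = DMSO-only wells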)
Summary of the method: (§2)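 Primary qHTS used for cherry-picking: cells at 500/well, library compounds for 48 h (37C, 5% CO2), luminescent ATP assay.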

[3] = Quantitative High-Throughput drug screen in 47 multiple myeloma cell lines against the NCATS MIPE library collection: EJM_DSMZ cell viability assay (AID 1918926; also: nearly all actives have a fitted effect of over 30% in size;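 as to viability, % of control: 100% = DMSO-only wells and 0% = media-only wells without cells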)
Summary of the method: as §2

[4] = Quantitative High-Throughput drug screen in 47 multiple myeloma cell lines against the NCATS MIPE library collection: AMO1_DSMZ cell viability assay (AID 1918927; also: nearly all actives have a fitted effect of over 30% in size)
Summary of the method: as §2

[5] = Quantitative High-Throughput drug screen in 47 multiple myeloma cell lines against the NCATS MIPE library collection: Karpas620_DSMZ cell viability assay (AID 1918959); also: nearly all actives have a fitted effect of over 30% in size;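 as to viability (% of DMSO): 100% = DMSO-only wells and 0% = cell-free media-only wells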
Summary of the method: as §1

[6] = Quantitative High-Throughput drug screen in 47 multiple myeloma cell lines against the NCATS MIPE library collection: KHM11_PLB cell viability assay (AID 1918962); also: nearly all actives have a fitted effect of over 35% in size
Summary of the method: as §1

[7] = Quantitative High-Throughput drug screen in 47 multiple myeloma cell lines against the NCATS MIPE library collection: JIM1_ECACC cell viability assay (AID 1918964)
Summary of the method: as §2

[8] = Quantitative High-Throughput drug screen in 47 multiple myeloma cell lines against the NCATS MIPE library collection: ARD_JJKsccE7 cell viability assay (AID 1918929;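 as to viability: 100% = DMSO-only wells and 0% = media-only wells without cells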)
Summary of the method: as §2

[9] = Quantitative High-Throughput drug screen in 47 multiple myeloma cell lines against the NCATS MIPE library collection: KMM1_JCRB cell viability assay (AID 1918960); also: nearly all actives have a fitted effect of over 30% in size;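 as to viability (% of DMSO): 100% = DMSO-treated cells and 0% = medium-only wells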
Summary of the method: (§3)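 Here, 48 h treatment with MIPE 4.0 agents at 37 °C preceded an ATP luminescence read. Plating density was 500 cells per well.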

[10] = Quantitative High-Throughput drug screen in 47 multiple myeloma cell lines against the NCATS MIPE library collection: ARP1_JJKsccF8 cell viability assay (AID 1918928; also: nearly all actives have a fitted effect of over 40% in size;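 as to viability: 100% = DMSO only wells and 0% = medium only wells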)
Summary of the method: as §3

[11] = Quantitative High-Throughput drug screen in 47 multiple myeloma cell lines against the NCATS MIPE library collection: JIM3_ECACC cell viability assay (AID 1918963; also: nearly all actives have a fitted effect of over 35% in size)
Summary of the method: as §1

[12] = Quantitative High-Throughput drug screen in 47 multiple myeloma cell lines against the NCATS MIPE library collection: Karpas417_ECACC cell viability assay (AID 1918961); conditions: Karpas417 myeloma viability, CellTiter-Glo ATP luminescence, 48 h; viability (% of DMSO): at 45.8 µM (top of the series);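 as to viability (% of DMSO): 100% = DMSO only wells and 0% = media only wells without cells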
Summary of the method: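 Approved and investigational drugs from MIPE 4.0 were added by pin tool to 500 cells per well. After 48 hours at 37C, ATP-based CellTiter-Glo luminescence indicated remaining viability.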
Potency is read from the fitted curve at half-maximal effect.

## CC(=O)O[C@]1(C(C)=O)CC[C@H]2[C@@H]3C=C(C)C4=CC(=O)CC[C@]4(C)[C@@H]3CC[C@@]21C
[1]
  Potency: inactive
[2]
  Potency: 8330 nM (active)
[3]
  Potency: inactive
[4]
  Potency: 8330 nM (active)
[5]
  Potency: 14800 nM (active)
[6]
  Potency: inactive
[7]
  Potency: 10500 nM (active)

## C[C@H](CCC(=O)O)[C@H]1CC[C@H]2[C@@H]3[C@H](O)C[C@@H]4C[C@H](O)CC[C@]4(C)[C@@H]3CC[C@]12C
[1]
  Potency: inactive
[2]
  Potency: inactive
[3]
  Potency: inactive
[4]
  Potency: inactive
[8]
  Potency: inactive
[5]
  Potency: inactive
[9]
  Potency: inactive

## CC(C)(C)[C@H](NC(=O)c1ccc(N)c(Cl)c1)C(=O)N1CCC[C@@H]1C(=O)N[C@H](C#N)CC(=O)O
[1]
  viability (% of DMSO control): 107% [at 3.51 µM]
[2]
  viability (% of DMSO): 119% [at 3.51 µM]
[3]
  viability, % of control: 97.8% [at 3.51 µM]
[10]
  viability: 111% [at 3.51 µM]
[5]
  viability (% of DMSO): 126% [at 3.51 µM]
[9]
  viability (% of DMSO): 90.2% [at 3.51 µM]

## COc1cc([C@@H]2c3cc4c(cc3[C@@H](O[C@@H]3O[C@@H]5CO[C@@H](c6cccs6)O[C@@H]5[C@H](O)[C@@H]3O)[C@H]3COC(=O)[C@H]23)OCO4)cc(OC)c1O
[1]
  Potency: 16600 nM (active)
[2]
  Potency: 935 nM (active)
[3]
  Potency: 2350 nM (active)
[4]
  Potency: 590 nM (active)
[10]
  Potency: 209 nM (active)
[5]
  Potency: 2960 nM (active)
[9]
  Potency: 743 nM (active)
[11]
  Potency: 833 nM (active)
[7]
  Potency: 209 nM (active)

## C=CC[C@@H]1C=C(C)C[C@H](C)C[C@H](OC)[C@H]2O[C@@](O)(C(=O)C(=O)N3CCCC[C@H]3C(=O)O[C@H](C(C)=C[C@@H]3CC[C@H](O)[C@H](OC)C3)[C@@H](C)[C@@H](O)CC1=O)[C@@H](C)C[C@@H]2OC
[1]
  Potency: 2640 nM (active)
[2]
  Potency: 1870 nM (active)
[4]
  Potency: 2640 nM (active)
[10]
  Potency: 2090 nM (active)
[8]
  Potency: 2090 nM (active)
[5]
  Potency: 1480 nM (active)
[9]
  Potency: 2090 nM (active)
[6]
  Potency: 2640 nM (active)
[11]
  Potency: 3720 nM (active)
[7]
  Potency: 1180 nM (active)

## CC(C)(C)[N+]([O-])=Cc1ccc(S(=O)(=O)O)cc1S(=O)(=O)O
[1]
  Potency: inactive
[2]
  Potency: inactive
[3]
  Potency: inactive
[4]
  Potency: inactive
[10]
  Potency: inactive
[5]
  Potency: inactive
[9]
  Potency: inactive
[11]
  Potency: inactive
[7]
  Potency: inactive

## Cc1cc(-c2nnc3n2CCCCC3)c(C)n1-c1ccccc1
[1]
  Potency: inactive
[2]
  Potency: inactive
[4]
  Potency: inactive
[10]
  Potency: inactive
[8]
  Potency: inactive
[11]
  Potency: inactive

## CC(C)N1[N]C(=C2C=c3cc(O)ccc3=N2)c2c(N)ncnc21
[1]
  Potency: 296 nM (active)
[2]
  Potency: 264 nM (active)
[3]
  Potency: 3720 nM (active)
[4]
  Potency: 662 nM (active)
[5]
  Potency: 5900 nM (active)
[9]
  Potency: 296 nM (active)
[12]
  Potency: 33.2 nM (active)
[6]
  Potency: 83.3 nM (active)
[11]
  Potency: 264 nM (active)

## C[C@@H](Oc1ccc2[nH]nc(C=Cc3cnn(CCO)c3)c2c1)c1c(Cl)cncc1Cl
[1]
  Potency: 26400 nM (active)
[2]
  Potency: 469 nM (active)
[3]
  Potency: 4180 nM (active)
[4]
  Potency: inactive
[10]
  Potency: 5260 nM (active)
[8]
  Potency: inactive
[9]
  Potency: inactive
[12]
  Potency: inactive
[6]
  Potency: 1870 nM (active)
[11]
  Potency: 372 nM (active)
[7]
  Potency: inactive

## CCCCCN=C(N)NN=Cc1c[nH]c2ccc(OC)cc12
[1]
  Potency: 2350 nM (active)
[2]
  Potency: 13200 nM (active)
[3]
  Potency: 13200 nM (active)
[4]
  Potency: 1320 nM (active)
[8]
  Potency: 2960 nM (active)
[9]
  Potency: 3320 nM (active)
[11]
  Potency: 5260 nM (active)
[7]
  Potency: 1480 nM (active)

## C=C1C(=O)O[C@H]2[C@@H]1CCC(C)=CCC[C@@]1(C)O[C@@H]21
[1]
  Potency: 4690 nM (active)
[2]
  Potency: 2350 nM (active)
[3]
  Potency: 5260 nM (active)
[4]
  Potency: 3320 nM (active)
[8]
  Potency: 2960 nM (active)
[6]
  Potency: 10500 nM (active)
[11]
  Potency: 2960 nM (active)

## Nc1nc(=O)n([C@H]2CSC(CO)O2)cc1F (stereo partly specified)
[1]
  Potency: inactive
[2]
  Potency: inactive
[3]
  Potency: inactive
[4]
  Potency: inactive
[8]
  Potency: inactive
[5]
  Potency: inactive
[9]
  Potency: inactive
[11]
  Potency: inactive

## N#CC(=Cc1ccc(O)c(O)c1)C(=O)NCc1ccccc1
[1]
  Potency: 5260 nM (active)
[2]
  Potency: 1660 nM (active)
[3]
  Potency: 14800 nM (active)
[4]
  Potency: inactive
[5]
  Potency: inactive
[9]
  Potency: inactive
[6]
  Potency: 9350 nM (active)
[11]
  Potency: 8330 nM (active)

## C[C@@]12C(=O)OC(=O)[C@@]1(C)C1CCC2O1
[1]
  Potency: 1480 nM (active)
[2]
  Potency: 935 nM (active)
[3]
  Potency: 2640 nM (active)
[4]
  Potency: 1320 nM (active)
[8]
  Potency: 1660 nM (active)
[5]
  Potency: 2960 nM (active)
[9]
  Potency: 743 nM (active)
[12]
  Potency: 2960 nM (active)
[6]
  Potency: 2350 nM (active)
[11]
  Potency: 1870 nM (active)
[7]
  Potency: 662 nM (active)

Reference: PubChem BioAssay (NCATS)
